Targets with a hit are over-represented here; the source holds about 6,500 in all. About 2% of all pairs of compound and target were hits. Unmarked numbers belong to inactive results.
Compound: COC(=O)C#Cc1ccccc1 [methyl 3-phenylpropiolate]
Assay: log2 ratio of iodoacetamide-alkyne labeling of the cysteine site, DMSO over compound (competition); higher = stronger covalent engagement of the cysteine by the compound, active = 1 or more
Conditions: 500 µM; treatment time 1 h; system: HEK293T cell lysate
How it was run: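 Three replicates, each with duplicate channels, were prepared from HEK293T lysate (2 mg/mL) treated with vehicle or electrophile at 500 µM for 1 h at ambient temperature. Iodoacetamide alkyne was then applied for 1 h, and samples were clicked to sCIP-TMT reagents, pooled, trypsin-digested overnight at 37 °C, enriched on streptavidin, acid-eluted and analysed on Orbitrap Eclipse LC-MS/MS with FAIMS, with FragPipe quantification. The log2 competition ratio per cysteine is the mean control-channel divided by the mean compound-channel reporter intensity. Cysteines quantified in only one replicate were left out.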

Chain of UniProt Q9ULT8 (Q9ULT8 whole entry, looked up): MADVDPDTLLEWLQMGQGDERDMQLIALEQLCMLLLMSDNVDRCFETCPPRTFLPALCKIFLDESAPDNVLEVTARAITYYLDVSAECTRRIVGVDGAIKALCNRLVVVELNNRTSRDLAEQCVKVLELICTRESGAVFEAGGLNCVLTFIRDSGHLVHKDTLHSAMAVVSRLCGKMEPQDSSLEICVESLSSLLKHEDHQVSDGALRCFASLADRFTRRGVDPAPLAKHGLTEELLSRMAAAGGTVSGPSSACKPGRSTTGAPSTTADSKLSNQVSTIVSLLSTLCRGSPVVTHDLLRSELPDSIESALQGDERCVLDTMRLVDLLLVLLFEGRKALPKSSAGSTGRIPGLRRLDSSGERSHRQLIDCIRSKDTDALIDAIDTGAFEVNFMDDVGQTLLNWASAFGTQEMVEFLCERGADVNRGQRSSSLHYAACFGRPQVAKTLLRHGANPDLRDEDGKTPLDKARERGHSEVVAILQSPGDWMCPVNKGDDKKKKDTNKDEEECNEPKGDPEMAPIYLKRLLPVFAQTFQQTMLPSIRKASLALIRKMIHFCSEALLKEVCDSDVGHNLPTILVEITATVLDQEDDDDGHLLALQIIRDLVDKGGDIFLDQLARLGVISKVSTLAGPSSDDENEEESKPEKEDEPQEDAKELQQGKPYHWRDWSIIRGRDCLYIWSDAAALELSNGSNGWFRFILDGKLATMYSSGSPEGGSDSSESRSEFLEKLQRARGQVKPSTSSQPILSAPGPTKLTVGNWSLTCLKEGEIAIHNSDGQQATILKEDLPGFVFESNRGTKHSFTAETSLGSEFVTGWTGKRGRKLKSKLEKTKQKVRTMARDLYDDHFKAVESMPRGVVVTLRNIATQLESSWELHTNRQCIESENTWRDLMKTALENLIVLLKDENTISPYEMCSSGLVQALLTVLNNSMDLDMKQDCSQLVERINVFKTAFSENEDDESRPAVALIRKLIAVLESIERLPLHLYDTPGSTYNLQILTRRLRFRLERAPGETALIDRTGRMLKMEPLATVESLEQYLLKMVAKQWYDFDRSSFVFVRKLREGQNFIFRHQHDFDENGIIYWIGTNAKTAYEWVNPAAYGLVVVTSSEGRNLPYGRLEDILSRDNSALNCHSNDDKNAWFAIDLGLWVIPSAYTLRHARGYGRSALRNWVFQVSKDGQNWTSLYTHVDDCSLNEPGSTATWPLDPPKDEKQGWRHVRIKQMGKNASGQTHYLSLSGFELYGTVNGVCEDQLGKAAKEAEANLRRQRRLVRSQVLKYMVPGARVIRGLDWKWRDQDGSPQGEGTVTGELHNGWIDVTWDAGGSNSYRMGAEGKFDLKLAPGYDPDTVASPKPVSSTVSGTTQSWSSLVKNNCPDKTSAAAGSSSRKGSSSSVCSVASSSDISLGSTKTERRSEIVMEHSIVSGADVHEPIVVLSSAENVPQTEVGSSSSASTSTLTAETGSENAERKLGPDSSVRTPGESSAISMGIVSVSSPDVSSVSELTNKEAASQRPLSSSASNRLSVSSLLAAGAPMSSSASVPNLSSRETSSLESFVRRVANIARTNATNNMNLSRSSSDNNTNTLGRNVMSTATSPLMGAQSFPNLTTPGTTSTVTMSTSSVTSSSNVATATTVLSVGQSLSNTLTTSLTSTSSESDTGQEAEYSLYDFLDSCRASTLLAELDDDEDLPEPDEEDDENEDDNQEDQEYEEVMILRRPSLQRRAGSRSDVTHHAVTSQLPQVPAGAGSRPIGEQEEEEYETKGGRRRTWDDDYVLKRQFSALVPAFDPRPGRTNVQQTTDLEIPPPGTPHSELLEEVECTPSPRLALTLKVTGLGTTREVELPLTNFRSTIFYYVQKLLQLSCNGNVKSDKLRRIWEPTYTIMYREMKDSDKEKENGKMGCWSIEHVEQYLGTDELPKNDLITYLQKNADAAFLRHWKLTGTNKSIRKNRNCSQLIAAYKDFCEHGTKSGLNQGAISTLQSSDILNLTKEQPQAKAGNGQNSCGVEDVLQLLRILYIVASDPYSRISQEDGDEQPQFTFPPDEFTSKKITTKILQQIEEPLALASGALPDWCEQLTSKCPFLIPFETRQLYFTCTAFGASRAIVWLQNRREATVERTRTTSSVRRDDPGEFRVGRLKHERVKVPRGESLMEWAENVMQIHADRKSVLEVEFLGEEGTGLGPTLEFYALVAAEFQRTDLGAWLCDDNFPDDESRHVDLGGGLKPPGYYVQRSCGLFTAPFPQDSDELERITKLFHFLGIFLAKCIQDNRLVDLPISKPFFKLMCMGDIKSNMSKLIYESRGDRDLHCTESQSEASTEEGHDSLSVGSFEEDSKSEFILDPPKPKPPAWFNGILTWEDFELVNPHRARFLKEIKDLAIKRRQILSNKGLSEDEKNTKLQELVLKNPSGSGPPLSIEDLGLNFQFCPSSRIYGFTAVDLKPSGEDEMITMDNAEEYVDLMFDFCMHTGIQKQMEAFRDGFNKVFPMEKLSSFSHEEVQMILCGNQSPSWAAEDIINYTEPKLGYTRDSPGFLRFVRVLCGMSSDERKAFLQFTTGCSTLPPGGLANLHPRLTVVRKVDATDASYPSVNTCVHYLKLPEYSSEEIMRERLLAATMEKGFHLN
Chain of UniProt Q9UGV2 (Q9UGV2 whole entry, looked up): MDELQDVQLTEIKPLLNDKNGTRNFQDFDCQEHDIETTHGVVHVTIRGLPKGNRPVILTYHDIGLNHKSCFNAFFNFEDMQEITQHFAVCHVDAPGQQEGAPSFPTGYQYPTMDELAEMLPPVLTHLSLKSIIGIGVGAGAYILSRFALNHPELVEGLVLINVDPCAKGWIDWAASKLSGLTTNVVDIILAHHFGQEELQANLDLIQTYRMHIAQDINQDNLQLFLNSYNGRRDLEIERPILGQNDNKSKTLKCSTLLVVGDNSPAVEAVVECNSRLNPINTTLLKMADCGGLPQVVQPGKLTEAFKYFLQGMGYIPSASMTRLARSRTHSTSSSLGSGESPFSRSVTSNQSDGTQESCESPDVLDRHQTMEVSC
Chain of UniProt Q9UHD1 (Q9UHD1 whole entry, looked up): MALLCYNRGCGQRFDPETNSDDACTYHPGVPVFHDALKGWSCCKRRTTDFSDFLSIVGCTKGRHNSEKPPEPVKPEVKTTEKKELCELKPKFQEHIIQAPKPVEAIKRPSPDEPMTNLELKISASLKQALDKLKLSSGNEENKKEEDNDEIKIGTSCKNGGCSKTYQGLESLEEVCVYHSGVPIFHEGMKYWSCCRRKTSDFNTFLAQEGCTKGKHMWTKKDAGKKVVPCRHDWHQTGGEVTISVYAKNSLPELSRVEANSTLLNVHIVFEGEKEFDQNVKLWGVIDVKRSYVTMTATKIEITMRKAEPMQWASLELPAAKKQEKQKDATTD
Chain of UniProt Q9P2J5 (Q9P2J5 whole entry, looked up): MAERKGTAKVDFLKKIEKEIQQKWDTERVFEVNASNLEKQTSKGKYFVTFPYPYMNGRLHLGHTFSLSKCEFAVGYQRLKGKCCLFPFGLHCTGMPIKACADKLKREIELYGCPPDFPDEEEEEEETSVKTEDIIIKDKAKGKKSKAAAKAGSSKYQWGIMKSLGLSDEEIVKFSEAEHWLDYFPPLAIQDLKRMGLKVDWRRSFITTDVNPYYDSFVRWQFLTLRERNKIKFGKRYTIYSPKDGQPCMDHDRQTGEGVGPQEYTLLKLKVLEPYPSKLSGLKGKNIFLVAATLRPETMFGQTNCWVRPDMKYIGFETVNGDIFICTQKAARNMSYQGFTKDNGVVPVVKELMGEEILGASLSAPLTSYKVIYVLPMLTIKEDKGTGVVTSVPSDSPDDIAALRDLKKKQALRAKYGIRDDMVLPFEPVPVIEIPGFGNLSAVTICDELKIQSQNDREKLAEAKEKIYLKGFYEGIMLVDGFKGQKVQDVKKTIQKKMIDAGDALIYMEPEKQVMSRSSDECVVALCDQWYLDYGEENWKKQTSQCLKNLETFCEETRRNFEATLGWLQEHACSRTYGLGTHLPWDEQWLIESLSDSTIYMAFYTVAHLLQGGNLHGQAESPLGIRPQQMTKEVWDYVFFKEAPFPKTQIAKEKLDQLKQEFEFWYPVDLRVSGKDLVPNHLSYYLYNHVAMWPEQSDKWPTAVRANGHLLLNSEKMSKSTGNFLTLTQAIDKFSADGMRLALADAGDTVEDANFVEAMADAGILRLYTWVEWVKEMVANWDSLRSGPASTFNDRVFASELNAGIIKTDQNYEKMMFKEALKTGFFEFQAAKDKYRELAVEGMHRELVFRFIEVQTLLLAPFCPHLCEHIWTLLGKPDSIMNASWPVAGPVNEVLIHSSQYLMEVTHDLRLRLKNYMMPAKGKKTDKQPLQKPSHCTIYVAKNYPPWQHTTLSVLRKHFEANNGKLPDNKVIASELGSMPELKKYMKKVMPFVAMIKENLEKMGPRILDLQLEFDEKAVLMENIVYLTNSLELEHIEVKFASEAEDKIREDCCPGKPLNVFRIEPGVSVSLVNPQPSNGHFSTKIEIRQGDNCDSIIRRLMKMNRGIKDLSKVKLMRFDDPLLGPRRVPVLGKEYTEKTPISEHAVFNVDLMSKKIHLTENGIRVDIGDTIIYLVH
Chain of UniProt Q9H4H8 (Q9H4H8 whole entry, looked up): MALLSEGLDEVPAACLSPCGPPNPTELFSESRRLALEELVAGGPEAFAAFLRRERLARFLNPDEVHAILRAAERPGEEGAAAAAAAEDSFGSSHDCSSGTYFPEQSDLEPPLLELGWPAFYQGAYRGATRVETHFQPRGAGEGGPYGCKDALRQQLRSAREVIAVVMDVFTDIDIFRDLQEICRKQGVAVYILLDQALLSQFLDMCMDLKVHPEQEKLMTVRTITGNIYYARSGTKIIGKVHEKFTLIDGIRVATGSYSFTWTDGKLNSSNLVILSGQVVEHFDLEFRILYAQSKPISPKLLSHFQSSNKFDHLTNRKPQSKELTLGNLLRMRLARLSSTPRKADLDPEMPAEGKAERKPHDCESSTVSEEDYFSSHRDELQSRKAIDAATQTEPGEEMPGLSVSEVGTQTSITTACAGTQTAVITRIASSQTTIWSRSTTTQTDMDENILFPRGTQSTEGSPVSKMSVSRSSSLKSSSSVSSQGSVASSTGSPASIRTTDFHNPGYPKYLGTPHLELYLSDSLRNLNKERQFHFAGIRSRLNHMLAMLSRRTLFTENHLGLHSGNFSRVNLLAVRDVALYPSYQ

| Target | log2 ratio of iodoacetamide-alkyne labeling |
| --- | --- |
| REXO4 C382 (UniProt Q9GZR2) | 1.23 (active) |
| HNRNPUL1 C291 (UniProt Q9BUJ2) | 0.483 |
| DDX20 C524 (UniProt Q9UHI6) | 0.6 |
| LARS C554 (UniProt Q9P2J5) | 1.74 (active) |
| ACAT2 C360 (UniProt Q9BWD1) | -0.0247 |
| CPSF3 C655 (UniProt Q9UKF6) | 0.293 |
| TRIM33 C153 (UniProt Q9UPN9) | 0.274 |
| RRBP1 C892 (UniProt Q9P2E9) | 0.291 |
| UniProt Q9UPN4_C218 | 0.212 |
| KIDINS220 C412 (UniProt Q9ULH0) | 0.0082 |
| UniProt Q9UBD5_C158 | 1.13 (active) |
| CHORDC1 C5 (UniProt Q9UHD1) | -0.0481 |
| LRRC40 C227 (UniProt Q9H9A6) | 0.34 |
| TNKS1BP1 C1337 (UniProt Q9C0C2) | 1.01 (active) |
| JMJD4 C101 (UniProt Q9H9V9) | 0.898 |
| SRRM2 C1016 (UniProt Q9UQ35) | 1.12 (active) |
| RNPEP C181 (UniProt Q9H4A4) | 0.0149 |
| UNC45A C34 (UniProt Q9H3U1) | 0.0992 |
| BAZ1B C953 (UniProt Q9UIG0) | 1.28 (active) |
| ZYG11B C643 (UniProt Q9C0D3) | 0.222 |

| Target | log2 ratio of iodoacetamide-alkyne labeling |
| --- | --- |
| TNKS1BP1 C1324 (UniProt Q9C0C2) | 1.18 (active) |
| DERA C118 (UniProt Q9Y315) | 0.275 |
| UNC45A C420 (UniProt Q9H3U1) | 0.56 |
| NOL6 C1034 (UniProt Q9H6R4) | 1.81 (active) |
| MDN1 C271 (UniProt Q9NU22) | 0.728 |
| NDRG3 C290 (UniProt Q9UGV2) | -0.105 |
| MDN1 C3492 (UniProt Q9NU22) | 0.35 |
| UniProt Q9BWW4_C80 | 0.318 |
| UniProt Q9Y3U8_C48 | 0.297 |
| ITSN2 C1194 (UniProt Q9NZM3) | -0.296 |
| FTO C326 (UniProt Q9C0B1) | 0.0865 |
| MAP3K4 C163 (UniProt Q9Y6R4) | 0.0336 |
| NUDT5 C76 (UniProt Q9UKK9) | 0.157 |
| HECTD1 C1368 (UniProt Q9ULT8) | 0.751 |
| UniProt Q9P260_C624 | 0.299 |
| DCTN4 C41 (UniProt Q9UJW0) | 0.309 |
| TPX2 C145 (UniProt Q9ULW0) | 0.384 |
| FAM83D C15 (UniProt Q9H4H8) | 1.11 (active) |
| UniProt Q9Y3D0_C93 | 0.0692 |
| C11orf68 C222 (UniProt Q9H3H3) | 0.528 |

— the supplement of paper PMC11006884
